Reference: PubChem BioAssay AID1159580 (chemical genetic matrix, 2015)
Out of some 5,500 compounds screened, about 2,000 (36%) were called active. Not shown: some 18% with an inconclusive outcome. No stated cut-off is given here; in the data, active means normalized growth mostly below about 0.91 (no sharp cut-off); inconclusive means no clear call, values can overlap the other calls; inactive means mostly above about 0.92. This is one part of the list.

Test: chemical genetic growth profiling, strain panel (AID 1159580);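 further: tested at 20 µM; growth read once vehicle control cultures reached saturation at 30 °C; 1 = growth at the plate median or of vehicle wells; lower values mean less growth of the strain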
Conditions: growth OD

Measured: normalized growth

NC[C@H]1O[C@H](O[C@H]2C(O[C@@H]3O[C@H](CO)[C@@H](O)[C@H]3O)[C@@H](O)[C@H](N)C[C@@H]2N)[C@H](N)[C@@H](O)[C@@H]1O (some centres not stated)
inactive: S. cerevisiae deletion strains, locus YJR075W, strain HOC1, active compounds read low 0.987 | S. cerevisiae deletion strains, locus YKL009W, strain mrt4, active compounds read low 0.995 | S. cerevisiae deletion strains, locus YKL068W, active compounds read low 0.99 | S. cerevisiae deletion strains, locus YKL085W, strain MDH1 (second series), active compounds read low 1 | S. cerevisiae deletion strains, locus YKL085W, strain MDH1, active compounds read low 1 | S. cerevisiae deletion strains, locus YKL160W, strain elf1, active compounds read low 1.01 | S. cerevisiae deletion strains, locus YKL190W, strain CNB1, active compounds read low 1.02 | S. cerevisiae deletion strains, locus YKR001C, strain vps1, active compounds read low 0.976 | S. cerevisiae deletion strains, locus YKR026C, strain gcn3, active compounds read low 0.982 | S. cerevisiae deletion strains, locus YKR091W, strain srl3, active compounds read low 0.993 | S. cerevisiae deletion strains, locus YLL001W, strain dnm1, active compounds read low 1 | S. cerevisiae deletion strains, locus YLL026W, active compounds read low 0.984 | S. cerevisiae deletion strains, locus YLL041C, strain sdh2, active compounds read low 0.995 | S. cerevisiae deletion strains, locus YLR027C, strain aat2, active compounds read low 1 | S. cerevisiae deletion strains, locus YLR039C, strain RIC1, active compounds read low 0.989 | S. cerevisiae deletion strains, locus YLR058C, strain SHM2, active compounds read low 0.99 | S. cerevisiae deletion strains, locus YLR102C, strain apc9, active compounds read low 0.999 | S. cerevisiae deletion strains, locus YLR113W, strain HOG1, active compounds read low 1.03 | S. cerevisiae deletion strains, locus YLR221C, strain rsa3, active compounds read low 1 | S. cerevisiae deletion strains, locus YLR258W, strain gsy2, active compounds read low 0.995 | S. cerevisiae deletion strains, locus YLR262C, strain YPT6 (second series), active compounds read low 1.01 | S. cerevisiae deletion strains, locus YLR262C, strain YPT6, active compounds read low 0.997 | S. cerevisiae deletion strains, locus YLR268W, strain sec22, active compounds read low 0.955 | S. cerevisiae deletion strains, locus YLR320W, strain mms22, active compounds read low 0.991 | S. cerevisiae deletion strains, locus YLR330W, strain CHS5, active compounds read low 0.997 | S. cerevisiae deletion strains, locus YLR342W, strain FKS1 (second series), active compounds read low 1.03 | S. cerevisiae deletion strains, locus YLR342W, strain FKS1, active compounds read low 1 | S. cerevisiae deletion strains, locus YLR357W, strain rsc2, active compounds read low 0.967 | S. cerevisiae deletion strains, locus YLR370C, strain arc18, active compounds read low 0.998 | S. cerevisiae deletion strains, locus YLR371W, strain rom2, active compounds read low 0.987 | S. cerevisiae deletion strains, locus YLR384C, strain iki3, active compounds read low 0.985 | S. cerevisiae deletion strains, locus YLR418C, strain cdc73, active compounds read low 0.975 | S. cerevisiae deletion strains, locus YML016C, strain PPZ1, active compounds read low 0.992 | S. cerevisiae deletion strains, locus YML032C, strain rad52, active compounds read low 0.979 | S. cerevisiae deletion strains, locus YML120C, strain ndi1, active compounds read low 1.01 | S. cerevisiae deletion strains, locus YML124C, strain tub3, active compounds read low 0.993 | S. cerevisiae deletion strains, locus YMR058W, strain fet3, active compounds read low 1 | S. cerevisiae deletion strains, locus YMR078C, strain ctf18, active compounds read low 0.99 | S. cerevisiae deletion strains, locus YMR125W, strain sto1, active compounds read low 0.963 | S. cerevisiae deletion strains, locus YMR129W, active compounds read low 0.981 | S. cerevisiae deletion strains, locus YMR205C, strain PFK2, active compounds read low 0.962 | S. cerevisiae deletion strains, locus YMR223W, strain ubp8, active compounds read low 1.01 | S. cerevisiae deletion strains, locus YMR231W, strain pep5, active compounds read low 1 | S. cerevisiae deletion strains, locus YMR263W, strain SAP30, active compounds read low 0.995 | S. cerevisiae deletion strains, locus YMR307W, strain GAS1, active compounds read low 0.997 | S. cerevisiae deletion strains, locus YNL067W, strain RPL9B, active compounds read low 0.984 | S. cerevisiae deletion strains, locus YNL071W, strain lat1, active compounds read low 1.01 | S. cerevisiae deletion strains, locus YNL128W, strain TEP1, active compounds read low 0.994 | S. cerevisiae deletion strains, locus YNL153C, strain GIM3, active compounds read low 0.993 | S. cerevisiae deletion strains, locus YNL183C, strain NPR1, active compounds read low 0.974 | S. cerevisiae deletion strains, locus YNL209W, strain ssb2, active compounds read low 1 | S. cerevisiae deletion strains, locus YNL233W, strain BNI4, active compounds read low 0.981 | S. cerevisiae deletion strains, locus YNL248C, strain rpa49, active compounds read low 1.01 | S. cerevisiae deletion strains, locus YNL250W, strain rad50, active compounds read low 0.987 | S. cerevisiae deletion strains, locus YNL271C, strain bni1, active compounds read low 0.99 | S. cerevisiae deletion strains, locus YNL298W, strain CLA4, active compounds read low 0.981 | S. cerevisiae deletion strains, locus YNL307C, strain MCK1, active compounds read low 0.989 | S. cerevisiae deletion strains, locus YNL322C, strain KRE1 (second series), active compounds read low 0.987 | S. cerevisiae deletion strains, locus YNL322C, strain KRE1, active compounds read low 1 | S. cerevisiae deletion strains, locus YNR049C, strain mso1, active compounds read low 0.997 | S. cerevisiae deletion strains, locus YNR052C, strain pop2, active compounds read low 0.992 | S. cerevisiae deletion strains, locus YOL006C, strain TOP1, active compounds read low 0.988 | S. cerevisiae deletion strains, locus YOL012C, strain htz1 0.933 | S. cerevisiae deletion strains, locus YOL147C, strain pex11, active compounds read low 0.989 | S. cerevisiae deletion strains, locus YOR001W, strain rrp6, active compounds read low 1 | S. cerevisiae deletion strains, locus YOR061W, strain CKA2, active compounds read low 0.997 | S. cerevisiae deletion strains, locus YOR069W, strain VPS5, active compounds read low 0.988 | S. cerevisiae deletion strains, locus YOR070C, strain gyp1, active compounds read low 1 | S. cerevisiae deletion strains, locus YOR080W, strain dia2, active compounds read low 0.987 | S. cerevisiae deletion strains, locus YOR083W, strain WHI5, active compounds read low 1.01 | S. cerevisiae deletion strains, locus YOR106W, strain vam3, active compounds read low 1 | S. cerevisiae deletion strains, locus YOR136W, strain idh2, active compounds read low 0.995 | S. cerevisiae deletion strains, locus YOR144C, strain elg1, active compounds read low 0.985 | S. cerevisiae deletion strains, locus YOR184W, strain ser1, active compounds read low 0.975 | S. cerevisiae deletion strains, locus YOR231W, strain MKK1, active compounds read low 0.975 | S. cerevisiae deletion strains, locus YOR265W, strain rbl2, active compounds read low 0.991 | S. cerevisiae deletion strains, locus YOR270C, strain vph1, active compounds read low 1.01 | S. cerevisiae deletion strains, locus YOR290C, strain snf2, active compounds read low 0.957 | S. cerevisiae deletion strains, locus YOR316C, strain cot1, active compounds read low 0.994 | S. cerevisiae deletion strains, locus YPL051W, strain arl3, active compounds read low 1.01 | S. cerevisiae deletion strains, locus YPL055C, strain LGE1, active compounds read low 1.04 | S. cerevisiae deletion strains, locus YPL078C, strain atp4, active compounds read low 1.01 | S. cerevisiae deletion strains, locus YPL106C, strain sse1, active compounds read low 0.951 | S. cerevisiae deletion strains, locus YPL240C, strain hsp82, active compounds read low 1.01 | S. cerevisiae deletion strains, locus YPL241C, strain CIN2, active compounds read low 1 | S. cerevisiae deletion strains, locus YPL256C, strain CLN2, active compounds read low 0.986 | S. cerevisiae deletion strains, locus YPR119W, strain clb2, active compounds read low 1 | S. cerevisiae deletion strains, locus YPR141C, strain kar3, active compounds read low 0.978 | S. cerevisiae deletion strains, locus YPR163C, strain tif3, active compounds read low 0.989 | S. cerevisiae deletion strains, locus YPR167C, strain met16, active compounds read low 0.991 | S. cerevisiae deletion strains, strain wtn01, active compounds read low 0.956 | S. cerevisiae strains, strain wild type, active compounds read low 1
